Shown are actives, neighbours in structure and some others; about 1.6% of the full set was active somewhere.
FAK blocker: inhibitors of human focal adhesion kinase | Q05397 | biochemical FAK kinase activity assay | inhibition, %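 (tested at 7 µM)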 | 97,000 tested, 0.84% active | AID 727; in the data active = inhibition above about 19%;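 note: 0% = DMSO and 100% = reference compound high control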
Target sequence (Q05397 whole entry, looked up): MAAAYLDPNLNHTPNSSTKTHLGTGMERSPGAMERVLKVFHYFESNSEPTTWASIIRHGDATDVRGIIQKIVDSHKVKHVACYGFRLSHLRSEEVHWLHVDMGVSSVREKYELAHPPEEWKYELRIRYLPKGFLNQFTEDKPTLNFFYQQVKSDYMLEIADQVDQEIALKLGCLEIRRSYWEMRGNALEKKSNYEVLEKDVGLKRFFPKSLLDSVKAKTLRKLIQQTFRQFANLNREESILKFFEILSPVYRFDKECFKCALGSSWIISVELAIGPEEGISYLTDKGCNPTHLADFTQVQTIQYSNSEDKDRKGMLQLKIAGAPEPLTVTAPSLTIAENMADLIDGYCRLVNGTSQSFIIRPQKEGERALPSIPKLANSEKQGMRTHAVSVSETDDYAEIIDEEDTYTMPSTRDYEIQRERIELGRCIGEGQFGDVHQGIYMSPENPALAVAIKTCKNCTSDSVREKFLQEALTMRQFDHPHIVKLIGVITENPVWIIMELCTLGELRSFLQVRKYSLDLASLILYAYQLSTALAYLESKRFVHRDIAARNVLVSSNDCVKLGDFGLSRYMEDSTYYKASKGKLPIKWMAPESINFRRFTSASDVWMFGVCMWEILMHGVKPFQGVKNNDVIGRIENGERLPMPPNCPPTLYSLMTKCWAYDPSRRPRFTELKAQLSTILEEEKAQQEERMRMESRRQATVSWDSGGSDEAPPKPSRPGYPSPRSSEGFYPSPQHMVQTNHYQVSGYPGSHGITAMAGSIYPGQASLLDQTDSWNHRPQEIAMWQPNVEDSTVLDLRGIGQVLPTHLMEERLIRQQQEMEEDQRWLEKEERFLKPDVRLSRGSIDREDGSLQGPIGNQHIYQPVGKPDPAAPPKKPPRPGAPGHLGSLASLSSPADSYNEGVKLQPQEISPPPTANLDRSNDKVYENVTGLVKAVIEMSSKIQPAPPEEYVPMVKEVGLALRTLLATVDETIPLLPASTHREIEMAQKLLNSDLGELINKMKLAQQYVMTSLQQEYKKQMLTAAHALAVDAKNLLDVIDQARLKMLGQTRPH
Plk1 PBD FP: inhibitors of human Plk1 polo box domain binding; P53350; Plk1 PBD phosphopeptide binding, fluorescence polarization; AID 693; 97,000 tested, 0.13% active; inhibition, %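 (tested at about 20 µM)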; in the data active = inhibition above about 34%, passing the limit was not always enough
EphB4 ephrin blk: blocks human EphB4 binding to ephrin-B2 | P54760 | EphB4 LBD / TNYL-RAW-Alexa532 peptide, fluorescence polarization | inhibition, % at 7 µM | 97,000 tested, 0.15% active;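 active = inhibition above the screen-wide mean inhibition plus 3 SD, cut at about 15% in these data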;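 note: 0% = DMSO wells and 100% = excess unlabeled TNYL-RAW peptide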
Smad3 FoxH1 inh: blocks human Smad3 binding to FoxH1 peptide. AID 630. inhibition, % at 25 µM. TR-FRET Smad3/Dy647-FoxH1 peptide binding, europium anti-His. 88,000 tested, 0.29% active. P84022;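 active = compounds that reduce the energy-transfer binding signal between the protein and its labelled peptide by more than half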;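 note: 0% = Smad3 plus labelled peptide maximal FRET and 100% = peptide-only background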
PLK1 inh: inhibitors of human PLK1 kinase. inhibition, % at 10 µM. P53350. AID 619. recombinant PLK1 kinase, TR-FRET peptide phosphorylation. 97,000 tested, 0.53% active;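 active = inhibition of 50% or more in the single-concentration screen; inactive = inhibition below 50%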;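 note: 0% = DMSO max control and 100% = H-89 dihydrochloride min control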
PLK1 confirm: PLK1 (human) kinase inhibition, confirmed. shares compounds with PLK1 inh. recombinant PLK1 kinase, TR-FRET peptide phosphorylation. inhibition, % at 10 µM. 210 tested, 20% active. AID 744;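 active = inhibition at or above 50% in each of two repeat confirmation tests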;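 note: 0% = DMSO max control and 100% = H-89 kinase-blocked min control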
Plk1 interf: interferes with the Plk1 assay readout, not true inhibition; shares compounds with PLK1 inh; AID 756; Plk1 TR-FRET assay interference, compound added post-reaction; inhibition (interference), % at 10 µM; 210 tested, under 10 active;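 active = both duplicate runs show 50% or greater inhibition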;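 note: 0% = DMSO max control and 100% = H-89 min control inhibited reaction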
* = called active by the depositor; / = no result shown; [ ] = remark or other dose.

SMILES	FAK blocker	Plk1 PBD FP	EphB4 ephrin blk	Smad3 FoxH1 inh	PLK1 inh	PLK1 confirm	Plk1 interf
Cc1cc(=O)oc2cc(O)c(CN(C)CC(=O)O)cc12	/	/	/	-12	/	/	/
NC(=O)CSc1nnc(-c2ccncc2)n1-c1ccc(Cl)cc1	-7	0	-10	6	73*	-9	-49
C[C@H]1C[C@@H]2[C@@H]3CCC4=CC(=O)C=C[C@@]4(C)[C@@]3(Cl)[C@H](Cl)C[C@@]2(C)[C@]1(O)C(=O)COP(=O)(O)O	/	/	/	0	/	/	/
CN[C@@H](c1ccncc1)[C@@H](NC)c1ccncc1	/	/	/	-10	/	/	/
Cc1ccc(N[C@H](c2ccccc2)c2ccc3cccnc3c2O)cc1	/	/	/	4	/	/	/
CC1=C(C(=O)OC(C)C)C(c2cccnc2)n2ncnc2N1 (stereo not drawn)	-1	7	-10	-1	83*	5	-44
CCN1C(=O)C(O)(CC(=O)c2ccc3c(c2)OCCO3)c2ccccc21 (stereo not drawn)	-3	17	3	1	72*	-11	-55
O=C(Nc1ccc(Cl)cc1Cl)c1cccc(N2C(=O)C=CC2=O)c1	/	/	/	/	-4	/	/
COc1ccc(N2Nc3n[nH]c(N)c3N2)cc1	4	12	1	-2	80*	74*	-51
O=S(=O)(O)c1cc(N=[N+]([O-])c2cc(S(=O)(=O)O)c3ccccc3c2)cc2ccccc12	/	/	/	39	/	/	/
CCOC(=O)N1CCC(Nc2c(NCCCOC)c(=O)c2=O)CC1	-5	-13	-2	-4	-19	/	/
COc1ccc(/C=N/NC(=O)c2[nH]ncc2Br)c(OC)c1	16	27	-8	/	-14	/	/
O=C(/C=C1\NCC2c3ccccc3CCN2C1=O)c1ccccc1 (stereo not drawn)	7	-11	0	/	-16	/	/
c1ccc(-c2noc(CN3CCN(c4ccccc4)CC3)n2)cc1	-4	15	0	-1	73*	-6	-52
Nc1ncnc2c1ncn2[C@H]1O[C@@H](C(=O)OCCO)[C@H](O)[C@H]1O	/	/	/	17	/	/	/
CCO/N=C(\C)c1c(O)c(CC)c(-c2ccccc2)n(-c2ccccc2)c1=O	4	14	-7	-2	-13	/	/
CCN1CCN(CC(=O)Nc2ccc3c(c2)OCCO3)C(=O)C1=O	-4	-32	2	-9	73*	-3	-55
Cc1[nH]n(-c2ccccc2)c(=O)c1C(C[N+](=O)[O-])c1ccc(Br)cc1 (stereo not drawn)	-2	2	1	/	101*	-6	-49
CCC(C)(C)NC(=O)C(c1ccco1)N(C(=O)CNC(=O)c1cccs1)c1cccnc1 (stereo not drawn)	1	-21	-7	0	109*	-14	-62
O=C(O)[C@@H](O)[C@@H](O)[C@H](O)C(=O)CO	/	/	/	2	/	/	/
Cc1ccc(-c2noc(C3CCCN(C(=O)c4c(F)cccc4F)C3)n2)cc1 (stereo not drawn)	-5	18	3	5	125*	-7	-52
CC(=O)Nc1cc(C(C)(C)C)c(O)c(C(C)(C)C)c1	-1	-11	-8	-1	-4	/	/
C[C@@H](SCc1ccccc1)C(=O)O	/	/	/	-5	/	/	/
COc1ccccc1Nc1ncnc2nc[nH]c12	15	-2	-8	/	84*	79*	-50
CC(C)NC(=O)C(=O)NC1CCCCCC1	2	2	-1	10	1	/	/
SMILES	FAK blocker	Plk1 PBD FP	EphB4 ephrin blk	Smad3 FoxH1 inh	PLK1 inh	PLK1 confirm	Plk1 interf
C=C(C)c1cccc(C(C)(C)NC(=O)N2CCN(c3ccccn3)CC2)c1	6	8	3	2	74*	-9	-58
CC1CCN(CC(C)OC(=O)c2ccc3c(c2)OCCO3)CC1 (stereo not drawn)	1	-7	-3	-4	70*	-6	-52
CC(C)CSC[C@@H]1O[C@H](n2cnc3c(N)nccc32)[C@H](O)[C@H]1O	/	/	/	13	/	/	/
CC1(C)[C@H]2CC[C@]1(C)[C@H](OC(=O)CSC#N)C2	/	/	/	-5	/	/	/
N=C1CCC[C@H]1C(=S)SCCC(N)=O	/	/	/	9	/	/	/
CC1(C)CC(=O)c2sc(NC(=O)C3CC3)nc2C1	-5	6	1	10	75*	-3	-52
COc1cccc(-c2nnc(SCC(=O)Nc3cc(C)on3)n2C)c1	0	-5	-1	4	-5	/	/
CCc1ccc(N(CC(=O)NC2CCCCC2)S(=O)(=O)c2c(C)noc2C)cc1	-7	12	1	5	74*	-8	-59
CN(/N=C/c1ccccc1O)c1ccc2ccccc2n1	/	/	/	9	/	/	/
Fc1ccc(Br)cc1C1C=C(c2cccnc2)Nc2ncnn21 (stereo not drawn)	5	-8	6	0	88*	46	-51
N#CC1=C(N)SC(N)=C(C#N)C1c1ccnc2ccccc12	0	-21	1	9	-5	/	/
O=C(O)c1ccoc1CN1CCCCC1	0	6	-1	-11	-2	/	/
CCCCOC(=O)c1ccc(NC(=O)Nc2ccc(OC)c(OC)c2)cc1	2	-15	1	-9	-9	/	/
COc1cccc(-c2nnc(SCC(=O)Nc3ccc(S(N)(=O)=O)cc3)n2C)c1	-3	-30	-7	5	110*	-8	-54
Brc1ccc(C2=CC(c3cccs3)n3ncnc3N2)cc1 (stereo not drawn)	11	-123	6	-1	19	/	/
O=C(CCNS(=O)(=O)c1cccs1)Nc1ccccc1F	-5	6	-2	/	-9	/	/
CCOc1ccc(N2Nc3n[nH]c(N)c3N2)cc1	4	-3	4	9	78*	68*	-51
Nn1c(Nc2ccccc2)nc2ccccc2c1=O	9	4	8	-4	59*	/	/
Cc1cccc(NC(=O)c2cc(-c3ccco3)nc3ccccc23)n1	-2	-9	2	9	-12	/	/
COc1ccccc1N(C(=O)c1snc(C(N)=O)c1N)C(C(=O)NCCC(C)C)c1ccco1 (stereo not drawn)	9	12	-4	8	-5	/	/
Cc1c(Cl)ccc2c1NC(=O)[C@]21N[C@@H](Cc2ccccc2)[C@H]2C(=O)N(c3ccc(F)cc3)C(=O)[C@H]21	1	-7	-4	9	-5	/	/
Fc1ccc2c(c1)C1C=CCC1C(c1cc3c(cc1Br)OCO3)N2 (stereo not drawn)	4	-6	-10	/	-11	/	/
Cn1c(=O)c2c(ncn2CN2CCN(Cn3cnc4c3c(=O)n(C)c(=O)n4C)CC2)n(C)c1=O	/	/	/	98*	/	/	/
C/C(O)=C\c1nc2ccccc2oc1=O	-5	9	-7	/	124*	-6	-52

Screens: PubChem BioAssay, several laboratories
